The nature of test [1]: qHTS assay for small molecule agonists of the p53 signaling pathway (AID 651631). Also: nearly all actives have a fitted effect of over 15% in size. Also: potency is read from the fitted curve at half-maximal effect. The gist of the method:
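Read-out is beta-lactamase FRET fluorescence measured 2 h after substrate addition at room temperature, in HCT-116 cells with a p53 response element-driven reporter exposed to compounds for 16 h at 37 °C.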

In test [2] the target is Aromatase (Homo sapiens) (UniProt P11511). As to the kind of experiment: qHTS assay to identify aromatase inhibitors (AID 743083; active = well fitted curve in the direction sought with a large enough effect in the repeat runs; an effect the other way counts as inactive or inconclusive; also: nearly all actives have a fitted effect of over 55% in size; also: potency is read from the fitted curve at half-maximal effect). For orientation: qHTS replaces the single test concentration by a dilution series.
Sequence of Aromatase (Homo sapiens) (P11511 whole entry, looked up): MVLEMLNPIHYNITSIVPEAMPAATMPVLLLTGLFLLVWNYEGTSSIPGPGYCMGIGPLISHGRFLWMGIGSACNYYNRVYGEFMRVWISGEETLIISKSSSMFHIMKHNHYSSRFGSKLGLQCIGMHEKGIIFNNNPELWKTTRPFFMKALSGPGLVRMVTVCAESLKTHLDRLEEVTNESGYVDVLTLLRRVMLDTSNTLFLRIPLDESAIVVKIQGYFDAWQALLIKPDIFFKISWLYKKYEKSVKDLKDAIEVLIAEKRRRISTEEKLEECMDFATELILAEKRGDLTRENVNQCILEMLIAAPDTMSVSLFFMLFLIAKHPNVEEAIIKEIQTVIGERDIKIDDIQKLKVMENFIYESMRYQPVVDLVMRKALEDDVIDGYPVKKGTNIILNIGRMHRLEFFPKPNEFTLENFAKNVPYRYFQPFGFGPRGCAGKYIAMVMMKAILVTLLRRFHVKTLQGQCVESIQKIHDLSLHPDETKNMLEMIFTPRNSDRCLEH
Test [3] addresses Aryl hydrocarbon receptor (Homo sapiens) (UniProt P35869). Nature of the test: qHTS assay to identify small molecule that activate the aryl hydrocarbon receptor (AhR) signaling pathway (AID 743085; active = well fitted curve in the direction sought with a large enough effect in the repeat runs; an effect the other way counts as inactive or inconclusive; also: nearly all actives have a fitted effect of over 15% in size; also: potency is read from the fitted curve at half-maximal effect;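 as to activation: HG2L7.5c1 human HepG2 liver cells with stably integrated DRE-driven firefly reporter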). The gist of the method:
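Cell line HG2L7.5c1 (human hepatoma, 20× DRE-luc). Plated, 5 h 37C, compound/DMSO added, 24 h 37C. CellTiter-Fluor 30 min 37C → fluorescence; then ONE-Glo 30 min RT → luminescence.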

The nature of test [4]: qHTS assay to identify small molecule antagonists of the retinoic acid receptor (RAR) signaling pathway (AID 1159552; active = well fitted curve in the direction sought with a large enough effect in the repeat runs; an effect the other way counts as inactive or inconclusive; also: nearly all actives have a fitted effect of over 50% in size; also: potency is read from the fitted curve at half-maximal effect). The gist of the method: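 Cells of the C3RL4 line were seeded, incubated overnight, then dosed with compounds in DMSO followed immediately by retinol (1 uM final). Six hours later luciferase detection reagent went in; signal was measured after 30 min at RT.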

Test [5] can be described thus: qHTS assay to identify small molecule agonists of H2AX (AID 1224845; active = well fitted activation curve with a large enough effect in the signal ratio in the repeat runs, not every such curve was filed as active; the % refers to the signal ratio). The gist of the method: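 Wild-type CHO-K1 cells, plated overnight, exposed 3hr at 37C to 15 concentrations (0.76% DMSO final). Lysed, then HTRF anti-pH2AX (S139) cryptate and anti-H2AX-d2 antibodies, 24 hr room temperature; 665/620 nm emission read.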
Test [6] in a line: qHTS assay to identify small molecule agonists of the estrogen related receptor (ERR) signaling pathway from Tox21 library (AID 1224849). Also: nearly all actives have a fitted effect of over 15% in size. As to conditions: ERR reporter cell line, ONE-Glo luciferase, 18 h; at 92.4 µM (top of the series) unless noted. Summed up: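 Six hours post-seeding at 37 C/5% CO2, ERR cells receive DMSO-solubilised compounds; after 18 h at 37 C, ONE-Glo reagent is applied and luminescence recorded.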

Test [7] in a line: Caspase-3/7 induction in HepG2 cells by small molecules, qHTS assay (AID 1346978; active = well fitted curve in the direction sought with a large enough effect in the repeat runs; an effect the other way counts as inactive or inconclusive; also: nearly all actives have a fitted effect of over 15% in size; also: potency is read from the fitted curve at half-maximal effect). Summed up:
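Wild-type HepG2 cells, 2,000/well, settled 5 hr at 37 C and 5% CO2, then compound-treated for 17 hr; caspase-3/7 activity read by luminescent Caspase-Glo 3/7 after 30 min at room temperature.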

Test [8] has as its target Acetylcholinesterase (Homo sapiens) (UniProt P22303). As to the kind of experiment: Acetylcholinesterase (AChE) small molecule antagonists: enzyme-based qHTS assay (AID 1347397). Also: nearly all actives have a fitted effect of over 55% in size. Conditions: Potency: AChE enzyme activity inhibition; outcome: AChE enzyme activity inhibition. The gist of the method:
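Recombinant human AChE (50 mU/mL) preincubated with compound 30 min at room temperature; acetylthiocholine plus DTNB then added, and thiocholine formation read colorimetrically after 10 min at room temperature. DMSO served as vehicle control.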

Test [9] shares this target. Nature of the test: Acetylcholinesterase (AChE) small molecule antagonists: fluorescence cell-based qHTS assay (AID 1347398). Also: nearly all actives have a fitted effect of over 50% in size. Also: potency is read from the fitted curve at half-maximal effect. Conditions: Potency: AChE activity; outcome: AChE activity. Summed up: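 SH-SY5Y cells (2000/well), attached overnight, incubated with compound 30 min at 37 C. Acetylthiocholine plus Thiolite Green then added for 40 min at room temperature. Thiocholine fluorescence (Ex/Em 490/520 nm) reports cellular AChE activity.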

For test [10] the target is unchanged. As to the kind of experiment: Acetylcholinesterase (AChE) small molecule antagonists: enzyme-based qHTS assay with human liver microsomes (AID 1347399). Also: nearly all actives have a fitted effect of over 60% in size. As to conditions: Potency: qHTS inhibition; outcome: qHTS inhibition. Summed up:
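Recombinant human AChE (50 mU/mL in the enzyme mix) and human liver microsomes (0.25 mg/mL final) were preincubated with compound and NADPH (0.25 mg/mL final) for 30 min at 37 C. Acetylthiocholine/DTNB was then added; thiocholine was read colorimetrically after 10 min at room temperature.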

Test [11] has the same target. As to the kind of experiment: Acetylcholinesterase (AChE) small molecule antagonists: colormetric cell-based qHTS assay (AID 1347395). Also: nearly all actives have a fitted effect of over 30% in size. Summed up:
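Colorimetric read-out: DTNB detects thiocholine released when cellular AChE in SH-SY5Y cells hydrolyses acetylthiocholine. Cells attached overnight, received compound for 30 min at 37 C, then substrate mix for 90 min at 37 C.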

Test [12] is described as follows: qHTS assay to identify small molecule HDAC inhibitors (AID 1259364; active = well fitted curve in the direction sought with a large enough effect in the repeat runs; an effect the other way counts as inactive or inconclusive;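 also: wild-type HCT-116 cells with endogenous class I/II HDAC activity; top concentration of the series differs between compounds; nearly all actives have a fitted effect of over 45% in size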). The gist of the method: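 Relative class I and II HDAC activity is taken from the luminogenic signal in HCT-116 cells, with compound exposure 2 hr and reagent development 30 min at room temperature.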
Test [13] in a line: qHTS assay to identify small molecule agonists of the sonic hedgehog signaling (Shh) pathway (AID 1259368). The gist of the method: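 Mouse fibroblast (NIH/3T3) reporter cells with stably integrated Gli1-Luc were treated 24 hr with compound; firefly luciferase luminescence served as the read-out.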
Test [14] is described as follows: Caspase-3/7 induction in CHO-K1 cells by small molecules, qHTS assay (AID 1346980; active = well fitted curve in the direction sought with a large enough effect in the repeat runs; an effect the other way counts as inactive or inconclusive; also: nearly all actives have a fitted effect of over 15% in size). Summed up: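 Wild-type CHO-K1 cells exposed to compounds for 17hr at 37 C, 5% CO2. Caspase-3/7 activity then measured by Caspase-Glo 3/7 luminescence after 30min at room temperature.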

The source of these data is PubChem BioAssay (Tox21).

Results filed as inconclusive are left out. Where a structure was tested more than once in an assay, its records may differ in their call. The source made the active and inactive calls. Unless noted, calls follow the shape of the full dose curve.
% is scaled to controls: 0 for no effect and ±100 for the full control effect.

Sequence of Acetylcholinesterase (Homo sapiens) (P22303 whole entry, looked up): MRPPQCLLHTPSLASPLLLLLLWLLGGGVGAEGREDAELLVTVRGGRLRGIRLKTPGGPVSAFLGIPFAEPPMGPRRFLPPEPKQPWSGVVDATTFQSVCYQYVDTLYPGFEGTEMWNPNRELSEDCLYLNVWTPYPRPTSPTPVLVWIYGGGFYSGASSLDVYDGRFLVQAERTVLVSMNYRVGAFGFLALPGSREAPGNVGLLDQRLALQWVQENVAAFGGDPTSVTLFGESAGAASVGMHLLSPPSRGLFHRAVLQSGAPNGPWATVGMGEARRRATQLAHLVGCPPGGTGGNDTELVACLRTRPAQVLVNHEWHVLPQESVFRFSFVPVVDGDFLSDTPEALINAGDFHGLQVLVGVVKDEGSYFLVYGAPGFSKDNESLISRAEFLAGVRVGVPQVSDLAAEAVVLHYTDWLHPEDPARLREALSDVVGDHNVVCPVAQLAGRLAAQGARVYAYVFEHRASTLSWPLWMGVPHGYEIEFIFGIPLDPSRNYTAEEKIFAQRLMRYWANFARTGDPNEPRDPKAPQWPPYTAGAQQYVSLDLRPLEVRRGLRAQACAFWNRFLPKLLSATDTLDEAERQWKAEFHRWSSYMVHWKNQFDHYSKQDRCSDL
Sequence of Aryl hydrocarbon receptor (Homo sapiens) (P35869 whole entry, looked up): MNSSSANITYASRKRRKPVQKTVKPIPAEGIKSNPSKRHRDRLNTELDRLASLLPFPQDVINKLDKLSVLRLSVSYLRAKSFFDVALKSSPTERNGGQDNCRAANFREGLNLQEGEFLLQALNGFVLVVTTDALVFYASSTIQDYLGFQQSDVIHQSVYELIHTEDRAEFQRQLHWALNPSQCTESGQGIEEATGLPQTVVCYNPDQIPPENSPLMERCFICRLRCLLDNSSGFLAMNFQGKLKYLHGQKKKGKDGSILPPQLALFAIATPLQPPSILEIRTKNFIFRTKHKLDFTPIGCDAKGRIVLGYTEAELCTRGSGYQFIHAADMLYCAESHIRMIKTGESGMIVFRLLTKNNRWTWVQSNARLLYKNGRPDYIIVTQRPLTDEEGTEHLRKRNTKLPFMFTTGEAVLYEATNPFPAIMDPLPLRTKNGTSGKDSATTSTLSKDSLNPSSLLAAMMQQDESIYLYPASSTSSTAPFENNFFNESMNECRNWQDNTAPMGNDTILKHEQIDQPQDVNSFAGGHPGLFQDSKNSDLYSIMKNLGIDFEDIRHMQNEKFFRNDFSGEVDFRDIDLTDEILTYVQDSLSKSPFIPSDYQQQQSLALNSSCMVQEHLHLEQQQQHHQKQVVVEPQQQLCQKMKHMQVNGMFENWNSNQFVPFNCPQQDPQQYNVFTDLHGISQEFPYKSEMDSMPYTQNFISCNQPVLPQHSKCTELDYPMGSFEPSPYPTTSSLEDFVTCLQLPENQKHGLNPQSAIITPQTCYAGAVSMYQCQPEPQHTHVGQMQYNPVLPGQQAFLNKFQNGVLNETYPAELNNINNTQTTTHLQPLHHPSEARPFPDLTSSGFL

Regarding `COc1ccccc1[N+](=O)[O-]`, the Potency result in test [1], in test [2], in test [3], in [4], in test [5] and in test [7] was “inactive” throughout. The Potency result in test [8], in test [9] and in test [10] was “inactive” in each case. In test [6], the activity change, positive = activation is 4.31% (inactive).
Regarding `Oc1ccc(Cl)cc1Cc1cc(Cl)ccc1O`, the Potency in [2] is 31.2 µM (active); in test [4], 26.6 µM (active). The Potency entry in test [3], in test [11], in test [8] and in test [9] was “inactive” each time.
For the compound `Nc1ccccc1[N+](=O)[O-]`, the Potency result in test [2], in [3], in test [4], in test [7], in [11] and in test [8] was “inactive” each time. Moreover, the Potency entry in test [9] and in test [10] was “inactive” in each case.
As for `OC(Cc1ccccc1Cl)(Cn1[nH]cnc1=S)C1(Cl)CC1` (stereo not given), the Potency entry in [4], in [5], in test [7], in [11], in [8] and in test [9] was “inactive” throughout. Further, the Potency entry in test [10] is “inactive”. Also, the call in test [12], in test [13] and in test [14] was inactive.
Turning to `Brc1ccc(-c2ccccc2)cc1`, the Potency entry in test [2], in test [4], in test [11], in test [8] and in [10] was “inactive” in each case.
As for `OCC(CBr)(CBr)CBr`, the Potency entry in test [2], in test [4], in test [5], in test [7], in [11] and in [8] was “inactive” in each case. For the same compound, the Potency entry in test [9] and in test [10] was “inactive” throughout.
With `Brc1ccc(Br)c(Br)c1`, the Potency result in [2], in [3], in test [4], in test [5], in [7] and in [11] was “inactive” throughout. In addition, the Potency entry in [8], in [9] and in [10] was “inactive” in each case.
For `Fc1c(F)c(F)c(Br)c(F)c1F`, the Potency entry in test [2], in test [3], in [4], in test [7], in test [11] and in [8] was “inactive” in each case. The Potency entry in [9] and in test [10] was “inactive” throughout.
With `C1=CC2C3C=CC(C3)C2C1` (stereo not given), the Potency entry in test [2], in [4], in test [11], in test [8], in test [9] and in [10] was “inactive” in each case.
`Cc1cc(C(C)(C)c2ccc(O)c(C)c2)ccc1O`: the Potency in test [1] is 13 µM (active); in test [2], 65.3 µM (active); in test [4], 58.2 µM (active). The Potency entry in [3], in test [5], in [11], in test [8], in [9] and in test [10] was “inactive” throughout. The activity change, positive = activation in test [6] was -66.8% (inactive). Also, the outcome in test [12], in [13] and in test [14] was inactive.
For the compound `Cc1ccccc1N=O`, the Potency entry in test [4], in test [7], in [11], in test [8], in test [9] and in test [10] was “inactive” throughout.
`CCc1cccc(C)c1N`: the Potency result in test [1], in [2], in test [3], in test [4], in test [5] and in test [11] was “inactive” in each case. Also, the Potency result in [8] and in [10] was “inactive” throughout. In test [6], the activity change, positive = activation is 10.2% (inactive). The Potency in test [9] was 34.5 µM (active) and inactive.
On to `CC(CCl)OP(=O)(OC(C)CCl)OC(C)CCl` (stereo not given), for which the Potency entry in test [1], in [2], in [3], in [4], in [11] and in test [8] was “inactive” in each case. The Potency result in [9] and in test [10] was “inactive” each time. Moreover, in test [6], the activity change, positive = activation is -19.5% (inactive).
For the compound `CC(CCl)OC(C)CCl` (stereo not given), the Potency result in test [2], in test [11], in [8], in test [9] and in test [10] was “inactive” in each case.
Consider `Nc1ccc2c3c(cccc13)-c1ccccc1-2`, for which the Potency result in [2], in test [4], in [11], in test [8], in test [9] and in [10] was “inactive” in each case. Besides, in test [3], the Potency is 21.9 µM (active).
With `ClC1=C(Cl)[C@]2(Cl)[C@@H]3[C@@H](Cl)[C@H]4O[C@H]4[C@@H]3C1(Cl)C2(Cl)Cl`, the Potency entry in [3], in test [7], in test [11], in [8], in test [9] and in test [10] was “inactive” each time. Also, the Potency in test [4] was 68.6 µM (active). In addition, in [6], the activity change, positive = activation is -26.9% (inactive). Moreover, the outcome in test [12], in test [13] and in test [14] was inactive.
In the case of `CCCCCCCC#N`, the Potency entry in test [2], in test [4], in test [5], in test [7], in test [11] and in test [8] was “inactive” in each case. In addition, the Potency result in [9] and in test [10] was “inactive” throughout.
On to `c1cc(OCC2CO2)cc(OCC2CO2)c1` (stereo not given), for which the Potency in test [1] is 21.5 µM (active); in test [2], 38.3 µM (active). Also, the Potency entry in test [3], in test [4], in [11], in test [8], in [9] and in test [10] was “inactive” in each case.
Consider `c1ccc2c(c1)Sc1ccccc1N2CC1CN2CCC1CC2` (stereo not given), for which the Potency result in [3], in [11], in test [8], in test [9] and in test [10] was “inactive” throughout. For the same compound, in [4], the Potency was 29.8 µM (active). In [6], the activity change, positive = activation was -49.8% [at 42.5 µM] (inactive). For the same compound, the compound was classed as inactive in test [12], in test [13] and in test [14].
As to `C=CC(=O)OCCCCCCCC(C)C`, the Potency result in test [1], in [2], in [3], in test [4], in test [5] and in test [11] was “inactive” throughout. Moreover, the Potency result in [8], in test [9] and in test [10] was “inactive” throughout.
As for `Cc1cccc(C)c1[N+](=O)[O-]`, the Potency entry in test [2], in test [4], in test [5], in test [7], in test [11] and in [8] was “inactive” in each case. In addition, the Potency result in [9] and in test [10] was “inactive” throughout.
Take `COc1ccc(CCN2CCC(Nc3nc4ccccc4n3Cc3ccc(F)cc3)CC2)cc1`: the Potency in test [2] was 21.1 µM (active); in test [4], 1.25 µM (active); in test [7] it was 26.6 µM (active).
Regarding `CC(C)=O`, the Potency result in [2], in [4], in test [11], in [8], in test [9] and in test [10] was “inactive” each time.
As for `C=CCOC(=O)c1ccccc1C(=O)OCC=C`, the Potency entry in [1], in test [2], in [3], in test [4], in test [5] and in [11] was “inactive” each time. For the same compound, the Potency entry in test [8], in [9] and in [10] was “inactive” each time.
For `Clc1ccccc1-c1ccccc1Cl`, in test [2], the Potency was 78.1 µM (active). For the same compound, the Potency result in [3], in test [4], in [7], in test [11], in test [8] and in test [9] was “inactive” in each case. Besides, the Potency entry in [10] is “inactive”. The compound was called inactive in test [12], in test [13] and in test [14].
As to `Brc1ccccc1-c1ccccc1`, the Potency entry in test [4], in test [7], in [11], in test [8], in test [9] and in test [10] was “inactive” throughout. Besides, the activity change, positive = activation in test [6] was -1.58% (inactive).
